VP16 counter – VP16 counterscreen qHTS for inhibitors of ROR gamma transcriptional activity; Drosophila S2 Gal4-VP16 UAS-luciferase, luminescence, 20 h; Potency, µM (highest dose often 53.6 µM), for inactives: top-dose activity, negative = inhibition, most hits filed as inhibitors; actives 3.5% (n = 310,000); AID 2546, 2010;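 also: Gal4-VP16 expression switched on by copper sulfate through the metallothionein promoter; potency is read from the fitted curve at half-maximal effect; nearly all actives have a fitted effect of over 50% in size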
GALK inhibitor – qHTS Assay for Inhibitors of Human Galactokinase (GALK); Purified GALK, Kinase-Glo residual ATP luminescence; Potency, µM (series often up to 57.5 µM), inactives show at the highest dose activity change, negative = inhibition, actives largely listed as inhibitors; actives 0.007% (n = 270,000); P51570; also: potency is read from the fitted curve at half-maximal effect
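Human GALK (5 nM) with 35 uM ATP and 100 uM galactose in 20 mM HEPES pH 8.0, 5 mM MgCl2, 60 mM NaCl, 1 mM DTT, 0.01% BSA. After 1 h at room temperature, leftover ATP was read by Kinase-Glo Plus luminescence.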
TrxR1 substrate – qHTS Assay for Substrates of Mammalian Selenoprotein Thioredoxin Reductase 1 (TrxR1): qHTS; Thioredoxin reductase 1, cytoplasmic (Rattus norvegicus), O89049; AID 588456, 2011; actives 0.01% (n = 390,000); purified TrxR1 substrate turnover, NADPH consumption readout; Potency, µM (top dose mostly 114 µM), without a hit: at the top dose activity change, negative = substrate turnover; also: potency is read from the fitted curve at half-maximal effect; nearly all actives have a fitted effect of over 50% in size
Target sequence (O89049 whole entry, looked up): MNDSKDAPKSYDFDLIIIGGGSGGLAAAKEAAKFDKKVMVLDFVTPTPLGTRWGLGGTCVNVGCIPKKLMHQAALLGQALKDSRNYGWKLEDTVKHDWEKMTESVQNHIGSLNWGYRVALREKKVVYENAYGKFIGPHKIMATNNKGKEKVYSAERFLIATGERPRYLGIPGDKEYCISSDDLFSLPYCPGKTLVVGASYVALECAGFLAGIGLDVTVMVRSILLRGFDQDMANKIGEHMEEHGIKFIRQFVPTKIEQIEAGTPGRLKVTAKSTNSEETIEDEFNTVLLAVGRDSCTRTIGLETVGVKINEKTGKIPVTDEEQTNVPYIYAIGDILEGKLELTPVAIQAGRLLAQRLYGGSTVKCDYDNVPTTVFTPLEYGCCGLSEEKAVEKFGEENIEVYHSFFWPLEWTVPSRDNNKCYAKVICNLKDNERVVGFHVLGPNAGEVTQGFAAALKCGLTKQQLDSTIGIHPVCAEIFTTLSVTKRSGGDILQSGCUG
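Rat TrxR1, dispensed at 90 nM, was prereduced with 400 uM NADPH (final) for 5 min at ~22 deg C, then incubated with compound 15 min before 400 uM selenite. A first-read NADPH fluorescence drop versus no-compound background flagged substrates.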
FBPA coupling cs – qHTS Assay for Inhibitors of Fructose-1,6-bisphosphate Aldolase from Giardia Lamblia: Coupling assay counterscreen; coupling enzyme system counterscreen, AmpLite Red fluorescence; actives 0.67% (n = 290,000); activity change, negative = inhibition, % at 58.2 µM, hits read low; in the data active = activity change below about -30%
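Coupling enzymes only (glyceraldehyde-3-phosphate) + compound, at 57.5 uM final, 10 min RT; add substrate/coupling/AmpLite Red mix, 20 min RT; fluorescence ex 525/em 598 nm. Actives flag coupling-system interference.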
RORg inh – qHTS for inhibitors of ROR gamma transcriptional activity | Nuclear receptor ROR-gamma (Mus musculus), P51450 | Drosophila S2 Gal4-RORgamma UAS-luciferase reporter, 20 h | Potency, µM (doses to about 53.6 µM), without a hit: at the top dose activity change, negative = inhibition, hits mostly inhibitors | actives 5.4% (n = 310,000) | AID 2551, 2010; also: potency is read from the fitted curve at half-maximal effect; nearly all actives have a fitted effect of over 60% in size
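ROR gamma transcriptional activity was tracked as Gal4-UAS luciferase output in stably transfected Drosophila Schneider cells, with compound added 1 hr before 700 uM copper sulfate induction and a 20 hr ambient-temperature incubation.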
rTrxR1 inhibitor – qHTS Assay for Inhibitors of Mammalian Selenoprotein Thioredoxin Reductase 1 (TrxR1): qHTS | recombinant rTrxR1, NADPH fluorescence consumption, selenite substrate | actives 1% (n = 390,000) | Thioredoxin reductase 1, cytoplasmic (Rattus norvegicus), O89049 | Potency, µM (highest dose often 114 µM), without a hit: top-dose activity change, negative = inhibition, usual class: inhibitors; also: potency is read from the fitted curve at half-maximal effect; nearly all actives have a fitted effect of over 65% in size
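Rat TrxR1 (90 nM in the dispensed reagent) was pre-reduced with 400 uM NADPH for 5 min at room temperature, then incubated with compound for 15 min. After 400 uM selenite was added, NADPH fluorescence (Ex 340/Em 450 nm) was followed for 8 min.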
* hit, by the source's call; ? = inconclusive; / = not tested or not shown; ! = not active in a repeat; [ ] = another dose, or the depositor's remark. A selection: hits, their analogues and other compounds. The true share with any hit is near 5.9%. Unless noted, calls follow the shape of the dose curve; as a rule, active = well fitted curve in the direction sought with a large enough effect; inconclusive = small, poorly fitted or top-dose-only effect, or another doubt; inactive = no such curve, though single readings can be large; an effect the other way counts as inactive or inconclusive. % is scaled to controls: 0 for no effect and ±100 for the full control effect.

SMILES	VP16 counter	GALK inhibitor	TrxR1 substrate	FBPA coupling cs	RORg inh	rTrxR1 inhibitor
COc1ccc(C(=O)N/N=C/c2sc3ccccc3c2O)cc1	3.98µM*	0.2%	-7.3%[57.1 µM]	2.0	2.24µM*	-3.6%[57.1 µM]
CCN(CC)NC(=S)Nc1ccccc1	?	-1.3%	-3.2%	2.3	3.16µM*	-12.4%
Cc1c(-c2ccccc2)c(=O)oc2ccc(OC(=O)N3CCOCC3)cc12	/	/	2.4%[57.1 µM]	/	/	12.5%[57.1 µM]
COc1cccc(CNC(=S)Nc2cccc(Cl)c2C)c1	3.55µM*	4.4%	3.1%[57.1 µM]	-1.8	5.01µM*	-4.9%[57.1 µM]
Oc1ccc(Br)cc1C=Nc1ccc(Cl)cc1	3.8%	2.2%	-5.5%	2.5	-37.8%	-6.3%
O=C(CC12CC3CC(CC(C3)C1)C2)NC(=S)N1CCCCC1	3.55µM*	-0.6%	-13.9%	5.3	4.47µM*	-14.3%
CC(C)C1CC(c2ccccc2)(C(CN)CO)CCO1 (configuration not stated)	14.2%	0.8%	6.9%[57.1 µM]	-0.6	-16.5%	6.0%
C=CCNc1oc(-c2cccc(F)c2)nc1C#N	/	/	-0.9%	/	/	7.08µM*
COC(=O)[C@@H]1OC(=O)[C@H]2O[C@@]23[C@@]1(C)CC[C@@H]1[C@@]2(C)C=CC(=O)OC(C)(C)[C@@H]2CC(=O)[C@]13C	/	/	3.7%	/	/	-6.5%[57.1 µM]
C/C(=N\NC(N)=S)c1ccc(-n2ccnc2)cc1	-8.5%	-1.4%	-9.3%	8.1	?	-21.7%
CCn1c(CSc2nc3ccccc3[nH]2)nc2cc(C(=O)O)ccc21	-14.7%	-4.6%	57.5%	-0.2	3.9%	19.1%
CC(C)CN1C(=O)c2ccccc2C1(O)Cc1ccccc1 (configuration not stated)	20µM*	-2.9%	-0.3%	0.1	?	-23.5%
Cc1cc(C)n(S(=O)(=O)Cc2ccccc2)n1	-2.1%	-1.6%	-3.3%	-0.1	-6.4%	-16.1%
O=C(NCc1ccccc1)C1(CC2CC(c3ccccc3)=NO2)CCNCC1 (configuration not stated)	/	/	4.3%	/	/	22.4µM*
OCc1cc(Br)ccc1OCc1nc2ccccc2s1	4.3%	3.6%	-9.8%[57.1 µM]	0.2	-3.8%	45.3%[57.1 µM]
COc1cc(/C=N/NC(=O)C(C)Nc2n[nH]c(=O)[nH]c2=O)cc(OC)c1O (configuration not stated)	-0.8%	1.8%	2.2%[57.1 µM]	2.8	-3.2%	-4.6%[57.1 µM]
O=C(CNc1cccc2ccccc12)N/N=C/c1ccc([N+](=O)[O-])o1	?	-3.4%	-15.1%	-27.0	11.2µM*	?
O=C(O)C1Nc2c(cccc2C(F)(F)F)C2C=CCC12 (configuration not stated)	3.1%	-0.9%	/	2.5	6.2%	/
Cc1ccc(S(=O)(=O)N(C)C)cc1NC(=O)C(C)OC(=O)c1ccc2c(c1)OCCO2 (configuration not stated)	-11.0%	0.4%	-1.5%	-1.0	-0.1%	9.6%
COc1ccccc1CNC(=O)CN(c1ccccc1OC)S(C)(=O)=O	/	/	-10.9%[57.1 µM]	/	/	-12.1%[57.1 µM]
Brc1ccc(Cn2c(-c3cncs3)nc3ccccc32)cc1	6.31µM*	-3.4%	-1.7%[0.457 µM]	-0.2	?	10.8%
O=C(NC1CCCC1)C(c1ccc(Cl)cc1)N1CCN(C2CCCCC2)CC1 (configuration not stated)	-1.8%	5.3%	0.1%	1.3	13.7%	18.4%
N#Cc1c2c(c(-c3ccccc3Cl)[nH]c1=S)CCCC2	15.8µM*	6.2%	3.6%	6.8	15.8µM*	?
COC(=O)c1ccc(CSc2n[nH]c(=S)s2)o1	6.1%	-0.4%	-1.0%[57.1 µM]	6.2	-6.7%	-13.2%[57.1 µM]
CC(=O)N1c2ccc(S(=O)(=O)NCC3CCC(C(=O)Nc4ncccc4C)CC3)cc2CC1C (configuration not stated)	-2.5%	-6.1%	0.2%	/	-1.0%	5.5%
SMILES	VP16 counter	GALK inhibitor	TrxR1 substrate	FBPA coupling cs	RORg inh	rTrxR1 inhibitor
COc1ccc(CCN(C)C2CCCN(S(=O)(=O)C(C)C)C2)cc1OC (configuration not stated)	-0.4%	2.3%	1.0%	1.0	5.0%	19.5%
O=C(O)c1cc(Cl)c2c(c1)[C@@H]1C=CC[C@@H]1[C@H](c1ccc(S(=O)(=O)N3CCOCC3)cc1)N2	-5.1%	1.9%	-7.4%	-26.0	42.6%	2.24µM*
Cc1ccccc1C(=O)c1cccn1CC(=O)NC(C)c1ccc2c(c1)OCCO2 (configuration not stated)	-9.6%	-1.5%	-10.1%	15.1	34.3%	18.5%[57.1 µM]
O=C(c1n[nH]c(=O)c2ccccc12)N1CCN(C2c3ccccc3-c3ccccc32)CC1	-11.5%	-0.2%	-1.8%	-1.8	26.7%	-15.2%
Cc1cccc(NC(=O)/C(=C\c2ccco2)NC(=O)c2cccs2)c1	3.8%	/	-7.3%	-4.5	-12.7%	39.8µM*
CCOC(=O)c1cnc2c(-c3ccccc3)cnn2c1N	11.2µM*	-0.7%	33.3%	2.0	1.58µM*	16.8%
CS(=O)(=O)c1ccc(-c2nnc(NC(=O)c3ccc(S(=O)(=O)N4CCCC4)cc3)o2)cc1	/	/	-15.3%	/	/	-0.8%
CCn1c(NC(C)=O)nc2ccccc21	?	-0.4%	-3.8%	1.7	?	-7.0%
COC(=O)CCCC1=CC2=CC(=O)C(C)(OC(=O)c3cccs3)C(=O)C2=CN1CCc1c[nH]c2ccccc12 (configuration not stated)	-7.5%	-0.4%	-10.9%	-36.1*!	-7.8%	-23.9%
CC(C)(C)c1ccc(-c2cn(-c3ccc(Br)cc3)c3[n+]2CCCS3)cc1	7.94µM*	7.4%	2.3%	0.5	7.08µM*	8.4%
O=C(O)CC(SCc1ccc(C(=O)O)o1)C(=O)O (configuration not stated)	-4.1%	-4.5%	6.9%	2.8	-15.3%	8.0%
Cc1ccccc1OCc1n[nH]c(=S)n1-c1cccc(Cl)c1	4.47µM*	-7.7%	-6.6%	2.6	3.98µM*	-15.4%
CCCCC(=O)NC(c1ccc(N(CC)CC)cc1)c1ccc2cccnc2c1O (configuration not stated)	2.82µM*	-4.9%	-1.7%	-2.5	2.24µM*	10.7%
CSc1oc(-c2ccc(F)cc2)nc1S(=O)(=O)c1ccc(F)cc1	-0.9%	1.9%	3.1%[57.1 µM]	0.0	-2.3%	21.0%[57.1 µM]
CCCSc1nc(NCc2ccco2)c2c3c(sc2n1)COC(C)(C)C3	?	-0.2%	-9.8%	0.3	-1.4%	44.7µM*
COc1ccc2c(c1)Sc1ccccc1N2	6.31µM*	-0.9%	-4.3%	-3.4	6.31µM*	22.6%[57.1 µM]
CCOC(=O)c1ccc(NC(=O)CC2Sc3ncnn3C2=O)cc1 (configuration not stated)	22.4µM*	-1.6%	10.8%	-7.1	?	1.78µM*
